# Source: PubChem (several laboratories)
# Rows were chosen to be rich in hits. Some 3.2% of all compounds tested hit in one or more screens of this group.
# EWS-Fli inh = EWS/Fli-driven NR0B1 reporter inhibitors, primary screen, A673 cells, NR0B1 luciferase, luminescence, MLPCN library; viability-normalised; inhibition, % at 12.6 µM; actives 0.67% (n = 350,000); AID 651661, 2012;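 active = mean inhibition of at least 50% after viability correction, with every replicate also passing that limit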;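 also: firefly luciferase signal divided by Alamar Blue viability fluorescence both relative to DMSO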
# TROY NFkB inh = inhibitors of TROY-driven NF-kB signaling, primary screen, Q293 LMP1-TROYcd cells, NF-kB luciferase, uHTS; AID 1347056, 2019; Q293 LMP1-TROYcd NF-kB luciferase reporter, 4 h; actives 0.98% (n = 360,000); inhibition, % at 10 µM;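 active = compounds whose plate-normalised and pattern-corrected inhibition of the luciferase reporter signal at the single screening dose is 50% or more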
# LGR2 inh = inhibitors of bursicon-induced LGR2 CRE-luciferase signal, primary screen, cell-based, HEK293, CRE-luciferase reporter, bursicon stimulation; inhibition, % at 9.99 µM; AID 720647, 2013; bursicon-stimulated, 4 h; actives 0.35% (n = 380,000);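 active = drop in luminescence signal, shown as inhibition above about 50% in the replicate tests, limit read from the data, passing the limit was not always enough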;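 also: agonist challenge used bursicon conditioned medium at about half maximal strength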
# PAX8 reporter = inhibitors of PAX8-driven TPO luciferase reporter, primary screen, RMG-I cells, single concentration; SteadyGlo, 24 h; inhibition, % at 12.6 µM; actives 1.2% (n = 360,000); AID 652154, 2013;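 active = mean replicate inhibition at least 60% with every replicate also reaching 60%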;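 also: luciferase light reporting Pax8 driven TPO promoter activity; plate controls were median of neutral control wells for no effect and mitoxantrone controls for full effect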
# EBV LMP1 NFkB = EBV LMP1-driven NF-kappaB luciferase reporter inhibitors, primary screen, cell-based, luminescence, single point. LMP1-induced NF-kappaB luciferase reporter cells. inhibition, % at 12.5 µM. actives 0.69% (n = 350,000); in the data active = inhibition above about 41%;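 also: 0% = neutral control wells and 100% = reference inhibitor control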
# TWEAK Fn14 block = inhibitors of TWEAK-Fn14 signaling, primary screen, luciferase reporter cells, uHTS. TWEAK-stimulated Fn14 reporter cells, luciferase luminescence, 8 h. inhibition, % at 10 µM. actives 2% (n = 360,000); in the data active = inhibition above about 50%
# Active calls of the source: *; ? = inconclusive; . = not tested or not shown.
SMILES,EWS-Fli inh,TROY NFkB inh,LGR2 inh,PAX8 reporter,EBV LMP1 NFkB,TWEAK Fn14 block
Oc1ccc2c(c1)oc1cc(O)ccc12,.,-33,.,.,-34,8
COCCC(=O)N1CCCC(C(=O)c2ccc(C(F)(F)F)cc2)C1 (stereo not given),1,18,-30,20,49*,-2
Cc1cc(C(=O)CSc2ccc(F)cc2)cc(C)c1O,-25,-42,-52,-160,3,9
Cc1ccc2c(c1)Cc1nc3ccccc3nc1-2,43,-36,-52,-2,36,70*
Nc1nc(N)nc(-c2ccc(Cl)c(Cl)c2)n1,-129,-3,27,-403,6,60*
COc1ccc(-n2c(-c3ccc(Br)cc3)n[nH]c2=S)cc1,13,0,.,2,-3,12
COc1ccc(/C=N/NC(=O)c2[nH]c3ccc(Br)cc3c2-c2ccccc2)cc1,.,22,-16,102*,13,-30
CC(C)(C)C(=O)N1CCN(c2ccc(NC(=O)c3ccc([N+](=O)[O-])o3)cc2)CC1,54*,-15,5,101*,-29,-9
CC(C)NC(=O)N1C[C@@H]2[C@H](c3ccccc31)[C@@H](CO)N2Cc1ccccc1,1,.,-2,0,.,.
CC1CCC(C(C)C)C(OC(=O)Cn2c(-c3ccccc3)[n+](C)c3ccccc32)C1 (stereo not given),14,57*,59*,81*,-21,64*
O=C(NCC[C@H]1CC[C@@H](NC(=O)C2CC2)[C@@H](CO)O1)c1cc(Cl)cc(Cl)c1,3,.,-15,.,.,.
c1ccc2c(c1)oc1c(NCCN3CCOCC3)ncnc12,.,-8,.,.,-21,-10
Cc1[nH]c2ccccc2c1/C=N/NC(=O)C1CC1(c1ccccc1)c1ccccc1 (stereo not given),.,24,-8,0,-26,66*
CCCCCNC(=O)Cn1c(=O)c2c(ncn2CC(C)C)n(Cc2ccccc2)c1=O,-17,2,1,10,-1,50*
CC(=O)c1c(OC(=O)c2ccccc2Br)ccc2c(C)cc(=O)oc12,.,37,-8,5,19,54*
O=C(O)CCSc1nnc(-c2ccc3c(c2)OCO3)o1,.,52*,.,18,24,82*
O=Nc1c2cc(-c3ccccc3)[nH]nc-2c2ccccc12,63*,71*,?,-86,-6,80*
Cc1noc(C)c1NC(=O)N(C)C[C@H]1Oc2ccc(NC(=O)Nc3ccccc3)cc2C(=O)N([C@@H](C)CO)C[C@@H]1C,-3,.,-1,-18,.,.
C#CC[N+]1(CC#Cc2ccccc2)CCCC1,.,4,20,.,8,15
Oc1c(N=Nc2nn[nH]n2)ccc2ccccc12,-24,24,-13,26,.,52*
O=C(N/N=C1\CCc2ccccc21)c1ccccc1Cl,-69,-35,-30,-120,-12,-12
O=C(NNc1ccc(F)cc1F)c1c(F)cccc1Cl,3,-11,-4,13,-9,58*
O=C(Nc1ccccc1C(=O)O)c1cccc(NC(=O)c2ccccc2Cl)c1,-3,2,8,-3,-1,13
O=C(CSc1ccc(-c2ccco2)nn1)NCc1ccccc1,5,-8,1,63*,2,11
CCCCCCCCCc1nc2sc3c(c2c(=O)n1NC(=O)c1ccccc1[N+](=O)[O-])CC(C)(C)OC3,-4,58*,3,7,-3,49
SMILES,EWS-Fli inh,TROY NFkB inh,LGR2 inh,PAX8 reporter,EBV LMP1 NFkB,TWEAK Fn14 block
Cc1ccc(S(=O)(=O)Nc2ccc3c(c2)C(=O)N([C@H](C)CO)C[C@H](C)[C@H](CN(C)Cc2ccc(C(F)(F)F)cc2)OCCCC[C@@H](C)O3)cc1,1,.,-7,25,.,.
C[C@@H]1CN([C@@H](C)CO)C(=O)c2cc(-c3cccc(C#N)c3)cnc2O[C@H]1CN(C)Cc1ccncc1,4,.,3,.,.,.
Cc1ccc(C(=O)C[n+]2cc(-c3ccc(C)cc3)n3c2CCCCC3)cc1,.,41,.,.,30,39
Cc1ccc(OCCNC(=O)c2ccc(COc3ccccc3)o2)cc1,-9,0,13,.,0,-3
COc1cccc(C(=O)Nc2sc3c(c2C#N)CCN(C(C)=O)C3)c1,60*,-15,14,18,-1,9
C[C@H]1CN([C@@H](C)CO)C(=O)c2cc(NC(=O)Cn3cnnn3)ccc2O[C@@H]1CN(C)C(=O)Nc1ccc(F)cc1,2,.,-1,0,.,.
COc1cc(/C=C/C(=O)c2ccc3c(c2)OCCO3)cc(Br)c1OCC(=O)N(C)C,61*,33,60*,7,28,83*
COc1cc2[nH]c3c(N4CCN(c5ccc(Cl)cc5)CC4)ncnc3c2cc1OC,.,15,23,.,10,-9
CC(C(=O)NC1CCCc2ccccc21)N1CCN(Cc2ccc3c(c2)OCO3)CC1 (stereo not given),.,58*,.,-1,6,8
C[C@@H]1CCCCO[C@H](CN(C)Cc2ccc(C(=O)O)cc2)[C@@H](C)CN([C@H](C)CO)C(=O)c2cc(NS(=O)(=O)c3ccccc3)ccc2O1,-12,.,-9,4,.,.
C[C@H]1CCCCO[C@H](CN(C)C(=O)Nc2ccc(C(F)(F)F)cc2)[C@@H](C)CN([C@@H](C)CO)C(=O)c2cc(NS(=O)(=O)c3cn(C)cn3)ccc2O1,-24,.,-11,5,.,.
COc1cccc(-c2cnc3c(NC(C)=O)cc(-c4ccc(OC)c(OC)c4)cn23)c1,13,-6,1,-10,.,14
C[C@H]1CCCCO[C@@H](CN(C)C(=O)Nc2ccc(F)cc2)[C@@H](C)CN([C@@H](C)CO)C(=O)c2cc(N(C)C)ccc2O1,-9,.,3,11,.,.
O=c1[nH]c(=S)[nH]c2c1C(c1ccc(Br)cc1)c1c([nH]c(=S)[nH]c1=O)O2,7,4,13,-2,-1,77*
C[C@H](CO)N1C[C@H](C)[C@H](CN(C)CC2CC2)OCCCC[C@H](C)Oc2ccc(NC(=O)Nc3ccc(C(F)(F)F)cc3)cc2C1=O,5,.,16,73*,.,.
O=C(C[C@H]1CC[C@H]2[C@@H](COC[C@H](O)CN2Cc2cccc(F)c2)O1)NCC1CCCCC1,13,.,-6,11,.,.
COC(=O)C1=C(C(=O)OC)[C@@H]2N(C)c3ccc(OC)cc3[C@@]23C[C@@H](C(=O)OC)N(C(=O)c2ccc(Br)cc2)C3=N1,3,19,1,-2,-1,53*
O=C(COC(=O)c1ccccc1-n1cnnn1)c1ccc(Br)cc1,14,62*,8,13,2,72*
